“And” between values parts separate entries of the source, which are not always exact repeats. Equal entries are not always repeated. Records with an inconclusive call do not appear. Where a call stands in place of a potency, no number is given. The source holds several records for some structures; these can differ, active in one and inactive in another. The source made the active and inactive calls. Unless noted, the call rests on the fitted dose curve; in most records, active means well fitted curve in the direction sought with a large enough effect in the repeat runs; inconclusive means weak or mixed curves; inactive means no such curve, though single readings can be large; an effect the other way counts as inactive or inconclusive.
How the values were obtained:
[1] = qHTS assay to identify small molecule antagonists of the thyroid receptor (TR) signaling pathway - cell viability counter screen (AID 743064); further: nearly all actives have a fitted effect of over 50% in size; further: potency means the concentration at half of the fitted maximal effect
Summary of the method: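 GH3.TRE-Luc rat pituitary cells carrying a TRE-luciferase reporter were treated with compound plus 1 nM T3 (final) for 23.5 h at 37 °C. Viability was then read in the same wells by CellTiter-Fluor fluorescence after a further 30 min.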

[2] = molecular target: Estrogen receptor (Homo sapiens) (UniProt P03372); test: qHTS assay to identify small molecule agonists of the estrogen receptor alpha (ER-alpha) signaling pathway using the BG1 cell line (AID 743079); further: nearly all actives have a fitted effect of over 20% in size; further: potency means the concentration at half of the fitted maximal effect
Chain of Estrogen receptor (Homo sapiens) (P03372 whole entry, looked up): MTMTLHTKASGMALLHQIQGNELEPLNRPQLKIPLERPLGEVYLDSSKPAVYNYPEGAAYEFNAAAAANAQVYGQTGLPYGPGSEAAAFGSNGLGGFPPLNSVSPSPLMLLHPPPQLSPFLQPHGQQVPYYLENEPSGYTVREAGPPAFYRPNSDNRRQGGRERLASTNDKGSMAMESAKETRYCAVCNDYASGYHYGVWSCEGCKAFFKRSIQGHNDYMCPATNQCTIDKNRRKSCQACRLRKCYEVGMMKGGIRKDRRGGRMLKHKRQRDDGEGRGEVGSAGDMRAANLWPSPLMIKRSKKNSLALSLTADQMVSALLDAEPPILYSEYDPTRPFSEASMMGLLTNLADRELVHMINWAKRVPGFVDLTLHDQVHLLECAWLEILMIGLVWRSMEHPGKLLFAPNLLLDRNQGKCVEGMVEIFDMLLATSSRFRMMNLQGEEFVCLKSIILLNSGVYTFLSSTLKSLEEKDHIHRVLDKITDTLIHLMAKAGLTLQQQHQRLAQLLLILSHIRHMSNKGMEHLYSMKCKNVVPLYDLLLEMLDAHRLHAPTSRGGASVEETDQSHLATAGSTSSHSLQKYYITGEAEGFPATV

[3] = qHTS assay to identify small molecule antagonists of the estrogen receptor alpha (ER-alpha) signaling pathway using the BG1 cell line (AID 743080; calls by dose curve;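 further: BG1 cells stimulated with 17beta-estradiol alongside compound; nearly all actives have a fitted effect of over 25% in size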; further: potency means the concentration at half of the fitted maximal effect)
Summary of the method: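 BG1-Luc-4E2 cells (endogenous full-length ER-alpha, stable 4×ERE-luciferase) were starved 5 days in phenol-red-free medium with 10% charcoal-stripped FBS, plated 24 h, then given compound plus 17beta-estradiol for 21.5 h at 37 C; ONE-Glo luminescence read after 30 min.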

[4] = qHTS assay to identify small molecule antagonists of the estrogen receptor alpha (ER-alpha) signaling pathway using the BG1 cell line - cell viability counter screen (AID 743081);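 further: compound given together with 17beta-estradiol as the ER stimulus; nearly all actives have a fitted effect of over 45% in size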; further: potency means the concentration at half of the fitted maximal effect
Aromatase (Homo sapiens) = Aromatase (Homo sapiens) (UniProt P11511); test: qHTS assay to identify aromatase inhibitors (AID 743083); further: nearly all actives have a fitted effect of over 55% in size; further: potency means the concentration at half of the fitted maximal effect
Chain of Aromatase (Homo sapiens) (P11511 whole entry, looked up): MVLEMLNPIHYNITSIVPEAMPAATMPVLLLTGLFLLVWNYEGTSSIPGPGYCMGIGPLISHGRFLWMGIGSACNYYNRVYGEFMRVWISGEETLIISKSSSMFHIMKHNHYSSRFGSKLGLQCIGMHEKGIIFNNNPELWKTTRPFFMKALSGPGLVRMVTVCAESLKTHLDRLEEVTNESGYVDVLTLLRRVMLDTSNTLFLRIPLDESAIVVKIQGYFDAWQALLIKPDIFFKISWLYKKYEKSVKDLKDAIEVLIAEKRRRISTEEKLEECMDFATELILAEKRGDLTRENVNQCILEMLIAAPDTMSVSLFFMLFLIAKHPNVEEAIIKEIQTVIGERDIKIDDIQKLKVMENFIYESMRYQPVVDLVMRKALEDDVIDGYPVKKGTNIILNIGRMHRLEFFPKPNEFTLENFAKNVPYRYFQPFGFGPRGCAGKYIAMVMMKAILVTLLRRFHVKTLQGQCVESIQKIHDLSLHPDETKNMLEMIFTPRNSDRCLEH

[5] = qHTS assay to identify aromatase inhibitors - cell viability counter screen (AID 743084);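 further: cells stimulated with testosterone during compound exposure; nearly all actives have a fitted effect of over 55% in size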; further: potency means the concentration at half of the fitted maximal effect
[6] = molecular target: Aryl hydrocarbon receptor (Homo sapiens) (UniProt P35869); test: qHTS assay to identify small molecule that activate the aryl hydrocarbon receptor (AhR) signaling pathway (AID 743085); further: nearly all actives have a fitted effect of over 15% in size; further: potency means the concentration at half of the fitted maximal effect;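 on activation: HG2L7.5c1 human HepG2 liver cells with stably integrated DRE-driven firefly reporter; series mostly up to about 70 µM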
Chain of Aryl hydrocarbon receptor (Homo sapiens) (P35869 whole entry, looked up): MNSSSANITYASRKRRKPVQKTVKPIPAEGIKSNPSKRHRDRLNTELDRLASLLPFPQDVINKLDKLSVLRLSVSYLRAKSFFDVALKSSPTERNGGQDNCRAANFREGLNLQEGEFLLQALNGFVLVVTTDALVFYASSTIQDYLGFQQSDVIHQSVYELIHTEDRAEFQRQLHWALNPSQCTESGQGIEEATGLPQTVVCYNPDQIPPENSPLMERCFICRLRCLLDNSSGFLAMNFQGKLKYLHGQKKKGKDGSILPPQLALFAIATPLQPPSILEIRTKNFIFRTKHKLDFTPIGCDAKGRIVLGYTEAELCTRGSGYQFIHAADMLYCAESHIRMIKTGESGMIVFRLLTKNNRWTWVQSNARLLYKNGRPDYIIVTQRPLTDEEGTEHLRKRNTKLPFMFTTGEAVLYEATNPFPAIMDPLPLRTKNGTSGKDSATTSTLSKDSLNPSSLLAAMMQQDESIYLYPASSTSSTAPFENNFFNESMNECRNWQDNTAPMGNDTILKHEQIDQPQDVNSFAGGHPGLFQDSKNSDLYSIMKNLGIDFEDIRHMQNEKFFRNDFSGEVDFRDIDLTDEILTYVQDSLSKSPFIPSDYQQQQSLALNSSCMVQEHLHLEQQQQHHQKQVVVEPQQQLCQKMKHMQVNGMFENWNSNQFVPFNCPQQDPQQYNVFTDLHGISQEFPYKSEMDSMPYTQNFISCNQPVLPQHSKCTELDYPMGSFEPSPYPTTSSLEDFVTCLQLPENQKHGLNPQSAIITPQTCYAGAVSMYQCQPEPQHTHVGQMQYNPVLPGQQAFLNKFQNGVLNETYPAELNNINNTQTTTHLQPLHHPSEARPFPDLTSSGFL
Summary of the method: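 HepG2 cells (HG2L7.5c1) stably carrying a firefly luciferase reporter driven by 20 dioxin responsive elements were exposed to compound for 24 h at 37C after a 5 h settling period; luminescence rise (ONE-Glo) indicated activation.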

[7] = qHTS assay to identify small molecule antagonists of the peroxisome proliferator-activated receptor gamma (PPARg) signaling pathway - cell viability counter screen (AID 743194); further: nearly all actives have a fitted effect of over 55% in size; further: potency means the concentration at half of the fitted maximal effect
Summary of the method: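 PPARg-UAS-bla HEK293H cells were plated, rested 5 h at 37 C, then treated with compounds plus rosiglitazone (50 nM final) for 17 h at 37 C; viability was then read by CellTiter-Glo luminescence after 30 min at room temperature.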

[8] = qHTS assay for small molecule agonists of the antioxidant response element (ARE) signaling pathway - cell viability counter screen (AID 743203; calls by dose curve; further: nearly all actives have a fitted effect of over 55% in size; further: potency means the concentration at half of the fitted maximal effect)
Summary of the method: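 Viability counter screen: stably transfected ARE-bla HepG2 line, 16 hrs compound exposure at 37C/5% CO2, ATP-based CellTiter-Glo luminescence measured in the reporter wells.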

[9] = qHTS assay to identify small molecule antagonists of the thyroid receptor (TR) signaling pathway (AID 743065); further: nearly all actives have a fitted effect of over 55% in size; further: potency means the concentration at half of the fitted maximal effect
Summary of the method: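 GH3.TRE-Luc rat pituitary cells carrying two TR response elements driving luciferase were plated for 4 h, given compound plus 1 nM T3 (final), and incubated 23.5 h at 37 C. ONE-Glo luminescence measured reporter inhibition; CellTiter-Fluor fluorescence tracked cytotoxicity.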

[10] = tested on: thyroid hormone receptor (rat, GH3 cells); test: qHTS assay to identify small molecule agonists of the thyroid receptor (TR) signaling pathway (AID 743066; calls by dose curve)
[11] = molecular target: Estrogen receptor (Homo sapiens) (UniProt P03372); test: qHTS assay to identify small molecule antagonists of the estrogen receptor alpha (ER-alpha) signaling pathway (AID 743069; active means well fitted curve in the direction sought with a large enough effect in the signal ratio in the repeat runs, not every such curve was filed as active; the % refers to the signal ratio; further: potency means the concentration at half of the fitted maximal effect)
Summary of the method: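 Screening used a UAS-driven beta-lactamase reporter integrated into HEK293 cells expressing ER-alpha, stimulated with 17beta-estradiol alongside test compounds over 18 hr at 37C; signal came from LiveBLAzer B/G FRET fluorescence.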

[12] = qHTS assay to identify small molecule antagonists of the estrogen receptor alpha (ER-alpha) signaling pathway - cell viability counter screen (AID 743074; calls by dose curve; further: nearly all actives have a fitted effect of over 45% in size)
[13] = molecular target: Estrogen receptor (Homo sapiens) (UniProt P03372); test: qHTS assay to identify small molecule agonists of the estrogen receptor alpha (ER-alpha) signaling pathway (AID 743075; calls by dose curve)
[14] = qHTS assay to identify small molecule that activate the aryl hydrocarbon receptor (AhR) signaling pathway - cell viability counter screen (AID 743086); further: nearly all actives have a fitted effect of over 45% in size; further: potency means the concentration at half of the fitted maximal effect
Summary of the method: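 HepG2-AhR-luc (HG2L7.5c1) cells, 4000/well, were preincubated 5 h at 37C, exposed to compound in qHTS format for 24 hr at 37C, then given CellTiter-Fluor for 30 min; viability was read as fluorescence in the reporter wells.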

[15] = qHTS assay for small molecule activators of the heat shock response signaling pathway - cell viability counter screen (AID 743209); further: nearly all actives have a fitted effect of over 50% in size; further: potency means the concentration at half of the fitted maximal effect
Summary of the method: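 Viability of HSE-bla HeLa cells is measured with CellTiter-Glo in the wells already used for the reporter read. Compound exposure lasts 5 h at 37 C, and luminescence is read after 30 min at room temperature.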

[16] = qHTS assay for small molecule activators of the heat shock response signaling pathway (AID 743210; active means well fitted activation curve with a large enough effect in the signal ratio in the repeat runs, with a control signal flat, not every such curve was filed as active; the % refers to the signal ratio;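 further: HeLa cells with beta-lactamase reporter driven by heat shock elements; series mostly up to about 63 µM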)
Summary of the method: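 Activation of heat shock element-controlled beta-lactamase expression is measured in HeLa cells by LiveBLAzer FRET fluorescence, with compound exposure lasting 5 h at 37 C and substrate loading 2.5 h at room temperature.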

[17] = molecular target: Peroxisome proliferator-activated receptor gamma (Homo sapiens) (UniProt P37231); test: qHTS assay to identify small molecule agonists of the peroxisome proliferator-activated receptor gamma (PPARg) signaling pathway (AID 743094; active means well fitted activation curve with a large enough effect in the signal ratio in the repeat runs, not every such curve was filed as active; the % refers to the signal ratio)
Chain of Peroxisome proliferator-activated receptor gamma (Homo sapiens) (P37231 whole entry, looked up): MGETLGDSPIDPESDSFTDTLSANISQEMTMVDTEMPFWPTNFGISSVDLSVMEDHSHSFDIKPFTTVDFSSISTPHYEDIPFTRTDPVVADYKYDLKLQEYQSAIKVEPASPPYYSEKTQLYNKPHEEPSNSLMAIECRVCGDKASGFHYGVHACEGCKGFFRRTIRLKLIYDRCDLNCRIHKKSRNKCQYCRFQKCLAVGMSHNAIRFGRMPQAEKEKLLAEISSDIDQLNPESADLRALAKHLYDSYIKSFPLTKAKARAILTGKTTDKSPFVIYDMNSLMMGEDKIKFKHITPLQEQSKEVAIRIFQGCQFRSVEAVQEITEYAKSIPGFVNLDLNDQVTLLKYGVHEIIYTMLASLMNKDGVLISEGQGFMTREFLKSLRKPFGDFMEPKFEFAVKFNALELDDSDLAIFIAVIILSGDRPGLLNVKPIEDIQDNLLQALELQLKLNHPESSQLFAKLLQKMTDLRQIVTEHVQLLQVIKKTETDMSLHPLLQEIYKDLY
Summary of the method: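 Reporter activation was scored by fluorescence of cleaved LiveBLAzer B/G substrate (1 h, room temperature) in PPARg-bla HEK293H cells previously treated 17 h at 37C with DMSO-dissolved compounds.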

[18] = qHTS assay for small molecule agonists of the antioxidant response element (ARE) signaling pathway (AID 743202; active means well fitted activation curve with a large enough effect in the signal ratio in the repeat runs, not every such curve was filed as active; the % refers to the signal ratio; further: potency means the concentration at half of the fitted maximal effect)
Summary of the method: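 Steps: seed ARE-bla HepG2 cells (2,000/well); incubate 5 h at 37 C; add compounds by pin tool; incubate 16 h at 37 C; add FRET substrate; read fluorescence after 2 h at RT.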

[19] = molecular target: Peroxisome proliferator-activated receptor gamma (Homo sapiens) (UniProt P37231); test: qHTS assay to identify small molecule antagonists of the peroxisome proliferator-activated receptor gamma (PPARg) signaling pathway (AID 743191; calls by dose curve; further: series mostly up to about 63 µM; nearly all actives have a fitted effect of over 30% in size)
Summary of the method: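 GeneBLAzer PPARg UAS-bla HEK293H cells carrying a UAS-driven beta-lactamase reporter were plated at 3000 cells/well, preincubated 5 h at 37C, then given compound for 17 h at 37C; LiveBLAzer B/G FRET substrate was read after 1 h at room temperature.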

Compound | Potency [1] | Potency [2] | Potency [3] | Potency [4] | Potency (Aromatase (Homo sapiens)) | Potency [5] | Potency [6] | Potency [7] | Potency [8] | Potency [9] | outcome [10] | Potency [11] | Potency [12] | Potency [13] | Potency [14] | Potency [15] | Potency [16] | Potency [17] | Potency [18] | Potency [19]
Cc1c2ccccc2c(C)c2c1ccc1ccccc12 | 27 µM (active) and 13.7 µM (active) | 30.3 µM (active) | 67.9 nM (active) and 486 nM (active) | inactive | inactive and 27.3 µM (active) | inactive | 8.55 µM (active) and 21.7 µM (active) | 49 µM (active) | 24.3 µM (active) |  |  |  |  |  |  |  |  |  |  | 
Cc1cc(=O)oc2cc(O)cc(O)c12 |  |  | inactive |  | inactive |  | 15.4 µM (active) |  | inactive | inactive | inactive | inactive | inactive | inactive | inactive | inactive |  |  |  | 
CCC(C)[O-].CCC(C)[O-].CCOC(=O)/C=C(/C)[O-].[Al+3] | inactive |  |  | inactive |  |  |  | inactive | inactive |  |  |  | inactive |  | inactive | inactive | inactive |  |  | 
O=S(=O)(O)c1ccc(Nc2nc(Nc3ccc(/C=C/c4ccc(Nc5nc(Nc6ccc(S(=O)(=O)O)cc6)nc(N(CCO)CCO)n5)cc4S(=O)(=O)O)c(S(=O)(=O)O)c3)nc(N(CCO)CCO)n2)cc1 |  | inactive | inactive |  | inactive |  | inactive | inactive | inactive | inactive | inactive |  |  |  |  | inactive |  |  |  | 
CCCC(=O)OCCc1ccccc1 | inactive |  |  | inactive | inactive | inactive | inactive | inactive | inactive |  |  |  | inactive |  | inactive | inactive | inactive | inactive |  | 
CCOC(=O)NNc1ccc(N(CC)CC(C)O)nn1 (configuration not stated) | inactive | inactive | inactive | inactive | inactive | inactive | inactive | inactive | inactive |  |  |  | inactive | inactive | inactive | inactive | inactive | inactive | inactive | 
OCC(F)(F)F |  |  |  | inactive | inactive | inactive | inactive | inactive | inactive | inactive | inactive |  | inactive |  | inactive | inactive | inactive | inactive | inactive | inactive
O=c1oc2cc(O)ccc2c2oc3cc(O)ccc3c12 | inactive |  |  | inactive | inactive |  |  | inactive | inactive |  |  |  |  |  | inactive | inactive |  |  | 20.8 µM (active) | 
CC(C)(C)C1CCC(=O)CC1 | inactive | inactive | inactive | inactive | inactive | inactive | inactive | inactive | inactive |  |  | inactive | inactive | inactive | inactive |  |  | inactive | inactive | 
CCc1cccc(CC)c1NC(=O)CN(CC(=O)O)CC(=O)O |  | inactive | inactive | inactive | inactive | inactive | inactive |  | inactive | inactive | inactive |  |  | inactive | inactive | inactive |  | inactive | inactive | 
COc1cc2nc(N3CCN(C(=O)c4ccco4)CC3)nc(N)c2cc1OC | 8.41 µM (active) | inactive | inactive | inactive |  |  |  |  | inactive |  |  |  | inactive | inactive |  | inactive | inactive | inactive |  | inactive
CCCCC(CC)CN1CN(CC(CC)CCCC)CC(C)(N)C1 (configuration not stated) |  | inactive | inactive | inactive | inactive | inactive | inactive | 29.8 µM (active) | 18.8 µM (active) | inactive | inactive | inactive | inactive | inactive | inactive | inactive |  | inactive |  | 
CC1(C)CC(O)CC(C)(C)N1 |  | inactive | inactive | inactive | inactive | inactive |  | inactive | inactive | inactive | inactive | inactive | inactive | inactive | inactive | inactive |  | inactive | inactive | 
O=C1OC2(c3ccc(O)cc3Oc3cc(O)ccc32)c2ccc(N=C=S)cc21 |  |  |  | inactive | inactive | inactive | inactive | inactive | inactive | inactive | inactive |  | inactive |  | inactive | inactive |  |  |  | 
CN1CCN(Cc2cc(-c3ccc4[nH]c(=O)oc4c3)co2)[C@@H](c2ccc(F)cc2)C1 | 46.7 µM (active) |  |  |  |  |  | inactive | inactive | inactive |  |  | 47.1 µM [inhibitor] (active) | inactive | inactive | 52.4 µM (active) | inactive |  |  |  | 
Nc1nc(-c2ccccc2)cs1 | inactive |  |  | inactive | inactive | inactive | 24.3 µM (active) | inactive | inactive |  |  |  | inactive |  | inactive | inactive |  | inactive |  | 
CNc1ccc([N+](=O)[O-])cc1 |  | 34.4 µM (active) |  | 48.7 µM (active) | 12.2 µM (active) | 34.4 µM (active) | 54.6 µM (active) | inactive |  | 27.4 µM (active) | inactive | inactive | inactive | inactive |  | 12.3 µM (active) |  | inactive | inactive | 
CC(C)(C)NSc1nc2ccccc2s1 | inactive | inactive | inactive | inactive |  | inactive | 27.8 µM (active) |  | inactive |  |  | inactive | inactive | inactive | inactive |  |  |  | 27.8 µM (active) | 
